Test systems include NCI-H226 lung; NCI-H322M lung; HOP-62 NSCLC; NCI-H460 lung; HOP-92 NSCLC; NCI-H522 lung; A549/ATCC NSCLC; 786-0 renal; COLO 205 colon.
Holding throughout (assay): NCI-60 one-dose screen, 48 h (100 = growth as untreated, 0 = no growth, -100 = all killed)
What all share (conditions): 10 µM unless noted

Here are results for nine compounds from PubChem BioAssay (NCI).

Compounds without any hit were thinned out: in the full panel of roughly 83,000, 20% have a hit.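 Compound tested at a single concentration for 48 hours in 96-well plates; a percent growth value below 10 was scored as active.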 Unmarked numbers belong to inactive results. The source made the active and inactive calls.

Consider `Oc1c(Br)c(Br)c(O)c(Br)c1Br`, for which the growth in the assay with NCI-H226 lung was 113%; in the assay on NCI-H322M lung, 105%; with HOP-62 NSCLC, 146%; in the assay with NCI-H460 lung, 120%; with HOP-92 NSCLC, 142%; in the assay on NCI-H522 lung, -88% (active). In addition, the growth is 118% in the assay with A549/ATCC NSCLC, 111% in the assay with 786-0 renal and -34.4% (active) with COLO 205 colon.
As to `O=C(O)c1ccc2c3c(ncnc13)-c1ccccc1C2=O`, the growth in the assay with NCI-H226 lung was 52.4%; in the assay with NCI-H322M lung it was 23.7%; with HOP-62 NSCLC, 12.3%; with NCI-H460 lung it was 11.5%; with HOP-92 NSCLC, 81%; in the assay with NCI-H522 lung, 77.7%. Also, the growth is -6.25% (active) in the assay on A549/ATCC NSCLC, 84.5% in the assay on 786-0 renal and 54.7% in the assay with COLO 205 colon.
Turning to `COc1ccccc1/C=C\C(=O)c1ccccc1`, the growth in the assay with NCI-H226 lung was 85.8%; in the assay on NCI-H322M lung, 95%; in the assay with HOP-62 NSCLC it was 85.9%; in the assay on NCI-H460 lung, 59.5%; in the assay with HOP-92 NSCLC, 16.3%; in the assay with NCI-H522 lung it was 39.2%. Besides, the figures for the growth in the assay with A549/ATCC NSCLC, in the assay on 786-0 renal and with COLO 205 colon were 96.4%, 81.9% and 111%, respectively.
With `N#CSCc1ccc(CSC#N)c(Cl)c1`, the growth with NCI-H226 lung was 93.1%; in the assay on NCI-H322M lung it was 106%; with HOP-62 NSCLC, 129%; with NCI-H460 lung, 75.5%; in the assay with HOP-92 NSCLC, 4.78% (active); with NCI-H522 lung, 15.7%. Also, the growth in the assay on A549/ATCC NSCLC was 75.8%; in the assay with 786-0 renal, 73.2%; in the assay with COLO 205 colon, 45%.
Consider `Oc1ccc(/C=N/NC(=S)Nc2ccccc2)nc1`, for which the growth was 5.69% (active) with NCI-H226 lung; 21.2% in the assay on NCI-H322M lung; 12.2% in the assay with HOP-62 NSCLC; 2.79% (active) in the assay with NCI-H460 lung; -0.553% (active) in the assay with HOP-92 NSCLC; -14.2% (active) with NCI-H522 lung. Moreover, the figures for the growth in the assay with A549/ATCC NSCLC, in the assay with 786-0 renal and with COLO 205 colon were 11.5%, -21% (active) and 24.4%, respectively.
For `CCOC(=O)/C=C/c1ccc([N+](=O)[O-])o1`, the growth with NCI-H226 lung is 20.2%; in the assay on NCI-H322M lung it was 96%; in the assay with HOP-62 NSCLC it was 112%; in the assay on NCI-H460 lung, 95.6%; in the assay with HOP-92 NSCLC, 47.6%; in the assay on NCI-H522 lung, -55.1% (active). The growth in the assay on A549/ATCC NSCLC was 96.4%; in the assay with 786-0 renal, 75.8%; with COLO 205 colon, 40.9%.
For the compound `CC(C)(C)CC(C)(C)c1ccc(OCCSC(=N)N)cc1`, the growth with NCI-H226 lung is 71.8%; in the assay with NCI-H322M lung it was 71.6%; in the assay on HOP-62 NSCLC it was 98.4%; in the assay with NCI-H460 lung, 35%; in the assay with HOP-92 NSCLC it was 17.7%; with NCI-H522 lung it was 48.3%. For the same compound, the growth was 77.2% with A549/ATCC NSCLC, 28.2% in the assay on 786-0 renal and -76.9% (active) in the assay with COLO 205 colon.
For `Cn1c2ccccc2c2nnc(N/N=C/c3ccccn3)nc21`, the growth in the assay with NCI-H226 lung is 5.03% (active); with NCI-H322M lung it was 11.8%; with HOP-62 NSCLC it was 4.96% (active); in the assay on NCI-H460 lung, -11.5% (active); in the assay with HOP-92 NSCLC, 14.5%; in the assay on NCI-H522 lung, 18.2%. The growth was 21.1% in the assay with A549/ATCC NSCLC, -21.6% (active) in the assay on 786-0 renal and -8.79% (active) in the assay with COLO 205 colon.
Regarding `N#CSCc1ccc(Cl)c(CSC#N)c1`, the growth was 74.2% in the assay on NCI-H226 lung; 98.7% in the assay on NCI-H322M lung; 74% in the assay on HOP-62 NSCLC; 16.3% in the assay on NCI-H460 lung; -4.43% (active) in the assay on HOP-92 NSCLC; 13.7% with NCI-H522 lung. The growth with A549/ATCC NSCLC was 35.5%; with 786-0 renal it was 32.1%; with COLO 205 colon it was -7.52% (active).
